Laboratory results taken from PubChem BioAssay (NCATS).
Where “and” joins values, the source holds several entries; their conditions need not be identical. Equal values may be shown once. Inconclusive results are not listed. Calls of active or inactive are those of the source. Unless noted, calls follow the shape of the full dose curve.

Test: Cytotoxicity counterscreen for inhibitors of SARS-CoV-2 cell entry (AID 1645845); also: nearly all actives have a fitted effect of over 50% in size; as to activity change, negative = cytotoxicity: % is scaled to controls: 0 for no effect and ±100 for the full control effect
Conditions: cell viability (SARS-CoV-2 entry assay cells); series mostly up to 57.1 µM; activity change, negative = cytotoxicity: at the top concentration
Method in brief: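 After a 15 min room-temperature ATPLite 1step step, luminescence reflected ATP remaining in HEK293-ACE2 cells exposed to compound for 1 h plus 48 h at 37 C, with percent activity set by cell and no-cell controls.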
For `Cc1c(C(=O)Nc2cccc(C(F)(F)F)c2)cc(-c2ccccc2)n1CCCN1CCOCC1`, the “activity change, negative = cytotoxicity” value was -3.31% (inactive). With `O=c1[nH]c2ccccc2n1C1CCN(Cc2ccc(-c3[nH]c4cc5ncnc5cc4nc3-c3ccccc3)cc2)CC1` the “outcome” value was “inactive”. In the case of `O=C(N[C@@H](COc1ccc2[nH]c(=O)[nH]c2c1)c1ccccc1)c1cccn(Cc2ccc(F)c(F)c2)c1=O`, the “activity change, negative = cytotoxicity” value is reported as 2% (inactive).

Test: Primary qHTS to identify inhibitors of SARS-CoV-2 cell entry (AID 1645846); also: nearly all actives have a fitted effect of over 45% in size; also: potency is read from the fitted curve at half-maximal effect
Conditions: SARS-CoV-2 pseudovirus cell entry assay, luminescence; activity change, negative = inhibition: at 57.1 µM (top of the series) unless noted; series mostly up to 57.1 µM
Method in brief: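 Inhibition of spike-mediated entry was scored in human ACE2-transfected Expi293F cells. Particles were MLV-pseudotyped with Wuhan-Hu-1 S carrying a 19-aa C-terminal deletion; signal was luciferase after two days, scaled between spike PP and fusion-protein-free PP.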
For `C[C@@H](Oc1cc(-n2cnc3ccc(CN4CCN(C)CC4)cc32)sc1C(N)=O)c1ccccc1C(F)(F)F`, the activity change, negative = inhibition was -97%. In the case of `Nc1ccccc1NC(=O)c1ccc(CNc2nccc(-c3cccnc3)n2)cc1`, the “outcome” value is reported as “inactive”. With `O=C(Nc1cccc(Cl)c1)Nc1ncc(CCNc2ncnc3ccsc23)s1` the Potency was 3.16 µM (active). In the case of `CC(C)c1onc(-c2c(Cl)cccc2Cl)c1COc1ccc(/C=C/c2cccc(C(=O)O)c2)c(Cl)c1`, the “outcome” value is reported as “inactive”. With `C1Cc2[nH]nc(-c3nn[nH]n3)c2C1` the activity change, negative = inhibition was 4.96%. For `CC[C@@H]1C(=O)N(C)c2cnc(Nc3ccc(C(=O)NC4CCN(C)CC4)cc3OC)nc2N1C1CCCC1`, the activity change, negative = inhibition was -96.8%. `COCCn1c2c([n+](Cc3cnccn3)c1C)C(=O)c1ccccc1C2=O` gave an activity change, negative = inhibition of -98.5%. With `S=C(NCc1ccc2c(c1)OCO2)N1CCN(c2ncnc3c2oc2ccccc23)CC1` the Potency was 6.31 µM (active). With `O=c1cc(CN2CCOCC2)occ1OCCCCCSc1ccnc2cc(C(F)(F)F)ccc12` the Potency was 10 µM (active). With `O=C(Nc1ccccc1-c1cn2c(CN3CCNCC3)csc2n1)c1cnc2ccccc2n1` the Potency was 7.94 µM (active). For `CCOC(=O)C(C)Oc1cccc2c(=O)n(CC(=O)Nc3ccc4c(c3)OCCO4)ccc12` (centres undefined), the activity change, negative = inhibition was -0.424%. In the case of `O=c1cc(N2CCOCC2)oc2c(-c3cccc4c3sc3ccccc34)cccc12`, the Potency is reported as 7.94 µM (active). In the case of `CC(C)(C)OC(=O)Nc1ccc(-c2cc(C(=O)NCCCCCCC(=O)NO)no2)cc1`, the activity change, negative = inhibition is reported as -8.17%. In the case of `CN(C)c1ccc(Nc2nc(N)n(C(=O)c3c(F)cccc3F)n2)cc1`, the Potency is reported as 12.6 µM (active). With `CC(C)C[C@H](NC(=O)CNC(=O)c1cc(Cl)ccc1Cl)B(O)O` the activity change, negative = inhibition was -97.2% and -98.8%. For `CN(C)CCN(C)C(=O)c1ccc(NC(=O)Nc2ccc(-c3nc(N4CCOCC4)c4ccn(CC(F)(F)F)c4n3)cc2)cc1`, the activity change, negative = inhibition was -96.8%. For `COc1nc(C)cnc1NS(=O)(=O)c1cccnc1-c1ccc(-c2nnco2)cc1`, the “outcome” value was “inactive”. In the case of `CC(C)(C)COc1ccc(-n2cc(C(=O)O)cn2)cc1C#N`, the activity change, negative = inhibition is reported as -72.8%. For `CC1=C[C@@H]2[C@@H]([C@@H](O)C[C@@]3(C)[C@H]2C[C@@H](C)[C@]3(O)C(=O)CO)[C@@]2(C)Cc3cnn(-c4ccccc4)c3C=C12`, the “outcome” value was “inactive”. In the case of `Cc1ccccc1N=Nc1ccc(N=Nc2c(O)ccc3ccccc23)c(C)c1`, the activity change, negative = inhibition is reported as -23%. In the case of `O=C(c1ccc(Nc2nccc(-c3cc4ccccc4s3)n2)cc1)N1CCC(N2CCCC2)CC1`, the Potency is reported as 11.2 µM (active). In the case of `C[C@@H](N)C(=O)O`, the activity change, negative = inhibition is reported as -18.7%. In the case of `Cc1nn(Cc2ccccc2Cl)c(C)c1CN(C)CC(O)COc1ccc(Cl)cc1` (centres undefined), the Potency is reported as 31.6 µM (active). For `CCN(CC)CCOc1ccc(Nc2ncc3cc(-c4c(Cl)cccc4Cl)c(=O)n(C)c3n2)cc1`, the Potency was 3.16 µM (active). With `O=C(Nc1ccc(F)c(C(F)(F)F)c1)Nc1nnc(-c2ccncc2)s1` the activity change, negative = inhibition was -21.1%. In the case of `C=CC(=O)Nc1cccc(Oc2nc(Nc3ccc(N4CCN(C)CC4)cc3OC)ncc2Cl)c1`, the Potency is reported as 31.6 µM (active). In the case of `COc1ccccc1-c1cccc(-c2c(O)c3cc(C#N)c(Cl)cc3[nH]c2=O)c1`, the activity change, negative = inhibition is reported as -22.8%. With `CCCCn1c(=O)n(Cc2ccccc2F)c(=O)c2[nH]c(Cc3ccc(NC(C)=O)cc3)nc21` the “outcome” value was “inactive”. `CCCCCCCc1ccc(CCc2cccc(O)c2C(=O)O)cc1` gave an activity change, negative = inhibition of -27.4%. For `C=CCc1cccc(/C=N/NC(=O)CN2CCN(Cc3ccccc3)CC2)c1O`, the Potency was 31.6 µM (active). `CC1(O)CC(c2nc(-c3ccc4ccc(-c5ccccc5)nc4c3)c3c(N)nccn23)C1` (centres undefined) showed an activity change, negative = inhibition of -23.9%. With `C[C@@]12O[C@@H](C[C@]1(O)CO)n1c3ccccc3c3c4c(c5c6ccccc6n2c5c31)CNC4=O` the Potency was 1.41 µM (active). With `Nc1nc(Nc2ccc(S(N)(=O)=O)cc2)nn1C(=O)c1c(F)cccc1F` the Potency was 1 µM (active). In the case of `COc1cc2c(cc1OC)[C@@H]1C(=O)c3ccc4c(c3O[C@@H]1CO2)C=CC(C)(C)O4`, the activity change, negative = inhibition is reported as -98.6%. In the case of `COc1cc2nccc(Oc3ccc(NC(=O)Nc4cc(C)on4)c(Cl)c3)c2cc1OC`, the Potency is reported as 14.1 µM (active).

Test: Primary qHTS for inhibitors of nuclear receptor binding SET domain protein 2 (NSD2) in an isogenic RCH-ACV NSD2 p.E1099K mutant (9B) (AID 1645876; active = well fitted curve in the direction sought with a large enough effect; an effect the other way counts as inactive or inconclusive; also: potency is read from the fitted curve at half-maximal effect; nearly all actives have a fitted effect of over 70% in size)
Conditions: RCH-ACV NSD2 E1099K (9B) viability, CellTiter-Glo, 72 h; series mostly up to 44.9 µM; activity change, negative = viability loss: at the top concentration
In the case of `Cc1c(C(=O)Nc2cccc(C(F)(F)F)c2)cc(-c2ccccc2)n1CCCN1CCOCC1`, the Potency is reported as 20.9 µM (active). In the case of `O=c1[nH]c2ccccc2n1C1CCN(Cc2ccc(-c3[nH]c4cc5ncnc5cc4nc3-c3ccccc3)cc2)CC1`, the Potency is reported as 2.95 µM (active). With `O=C(N[C@@H](COc1ccc2[nH]c(=O)[nH]c2c1)c1ccccc1)c1cccn(Cc2ccc(F)c(F)c2)c1=O` the Potency was 1.63 µM (active).

Test: Primary qHTS for inhibitors of nuclear receptor binding SET domain protein 2 (NSD2) in an RCH-ACV wild type WT cells (2C) (AID 1645877; active = well fitted curve in the direction sought with a large enough effect; an effect the other way counts as inactive or inconclusive; also: potency is read from the fitted curve at half-maximal effect; nearly all actives have a fitted effect of over 70% in size)
Conditions: RCH-ACV (leukaemia line) NSD2 WT (2C) viability, CellTiter-Glo, 72 h; series mostly up to 44.9 µM; activity change, negative = cell killing: at the top concentration
For `Cc1c(C(=O)Nc2cccc(C(F)(F)F)c2)cc(-c2ccccc2)n1CCCN1CCOCC1`, the Potency was 23.5 µM (active). For `O=c1[nH]c2ccccc2n1C1CCN(Cc2ccc(-c3[nH]c4cc5ncnc5cc4nc3-c3ccccc3)cc2)CC1`, the Potency was 5.25 µM (active). With `O=C(N[C@@H](COc1ccc2[nH]c(=O)[nH]c2c1)c1ccccc1)c1cccn(Cc2ccc(F)c(F)c2)c1=O` the Potency was 4.17 µM (active).
